# Results reported in PubChem BioAssay.
# Calls of active or inactive are those of the source.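 How the source made its calls: active means Her2 level under about 52% in both replicate screens, with viability over 70% of control (limit read from the data); inconclusive means Her2 under the limit in one screen only, or viability under 70%; inactive means Her2 level above the set limit.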
# Target: Receptor tyrosine-protein kinase erbB-2 (Homo sapiens) (UniProt P04626)
# Assay: reducers of endogenous Her2 protein level, primary screen, SKBR3 breast tumor cells, AlphaScreen, ATP viability (AID 461);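 further: lower value means less Her2 protein in the cells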
# Conditions: 18-24 h, at 10 µM, hits give low values
# Sequence of Receptor tyrosine-protein kinase erbB-2 (Homo sapiens) (P04626 whole entry, looked up): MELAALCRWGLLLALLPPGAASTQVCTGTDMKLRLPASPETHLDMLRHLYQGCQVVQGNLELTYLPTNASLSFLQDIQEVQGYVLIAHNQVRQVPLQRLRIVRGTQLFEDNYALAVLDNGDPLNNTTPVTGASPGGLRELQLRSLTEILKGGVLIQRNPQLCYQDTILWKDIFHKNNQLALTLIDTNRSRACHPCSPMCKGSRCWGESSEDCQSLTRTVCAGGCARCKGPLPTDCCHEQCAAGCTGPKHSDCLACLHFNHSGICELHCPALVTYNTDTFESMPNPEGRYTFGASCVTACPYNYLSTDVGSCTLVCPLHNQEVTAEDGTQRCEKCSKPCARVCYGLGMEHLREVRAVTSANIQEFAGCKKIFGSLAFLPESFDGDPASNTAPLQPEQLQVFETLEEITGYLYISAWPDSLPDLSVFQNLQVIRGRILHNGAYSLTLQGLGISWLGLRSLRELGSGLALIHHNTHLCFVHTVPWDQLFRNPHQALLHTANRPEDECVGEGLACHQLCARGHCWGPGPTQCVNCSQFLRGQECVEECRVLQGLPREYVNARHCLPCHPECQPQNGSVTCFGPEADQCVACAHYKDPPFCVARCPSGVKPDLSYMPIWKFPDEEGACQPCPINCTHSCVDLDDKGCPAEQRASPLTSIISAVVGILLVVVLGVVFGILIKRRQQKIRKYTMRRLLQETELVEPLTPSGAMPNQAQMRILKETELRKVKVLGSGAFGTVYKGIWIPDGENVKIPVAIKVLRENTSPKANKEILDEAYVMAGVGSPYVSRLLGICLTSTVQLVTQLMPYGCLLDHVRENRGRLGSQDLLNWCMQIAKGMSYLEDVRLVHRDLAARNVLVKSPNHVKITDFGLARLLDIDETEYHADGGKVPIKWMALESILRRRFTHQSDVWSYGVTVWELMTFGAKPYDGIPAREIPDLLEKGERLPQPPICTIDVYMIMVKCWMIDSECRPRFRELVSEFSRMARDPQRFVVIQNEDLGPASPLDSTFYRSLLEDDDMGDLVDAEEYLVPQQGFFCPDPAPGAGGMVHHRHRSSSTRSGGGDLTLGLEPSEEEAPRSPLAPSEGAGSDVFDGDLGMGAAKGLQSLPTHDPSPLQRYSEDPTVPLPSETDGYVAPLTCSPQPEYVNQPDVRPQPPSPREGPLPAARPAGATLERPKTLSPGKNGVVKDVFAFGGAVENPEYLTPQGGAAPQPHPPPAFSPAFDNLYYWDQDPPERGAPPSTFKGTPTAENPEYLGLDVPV
row,SMILES,Her2 level
1,COC(=O)c1ccc(CSc2nc(-c3ccc(OC)cc3)nc3c2c(=O)n(C)c(=O)n3C)o1,74% (inactive)
2,COC(=O)c1[nH]c2cc(OC)ccc2c1NC(=O)CN1CCOCC1,90.5% (inactive)
3,NC(=O)CSc1nnc(-c2ccc(O)cc2)n1Cc1ccco1,102% (inactive)
4,COc1ccccc1NC(=O)C1=C(C)Nc2nc(CCCO)nn2C1c1cccnc1 (stereo unspecified),94.5% (inactive)
5,CCOc1ccc(NC(=O)c2ccc3c(c2)N(Cc2ccc(F)cc2)C(=O)CS3=O)cc1 (stereo unspecified),81.5% (inactive)
6,CCn1c(=O)cc(OCC(=O)NC2CCCCC2)c2ccccc21,98.5% (inactive)
7,COc1ccc(OC)c(C(=O)CSc2nnc(-c3ccc(OC)c(OC)c3)o2)c1,104% (inactive)
8,Cc1nc(Nc2nc(=O)c3ccccc3n2C)nc2c(C)cccc12,98% (inactive)
9,CC(C)(C)OC(=O)NCCc1nnc(SCC(=O)c2ccc(Cl)cc2)o1,106% (inactive)
10,CCSc1nnc(NC(=O)C2CCCN(S(=O)(=O)c3cnc[nH]3)C2)s1 (stereo unspecified),97.5% (inactive)
11,O=C1CC(Cc2ccccc2)C(=O)N1CCCn1ccnc1 (stereo unspecified),102% (inactive)
12,Cc1ccc(CSC2=NCCN2C(=O)c2ccco2)cc1,98% (inactive)
13,O=C1c2ccccc2C(=O)N1Cc1nc2ccccc2c(=O)n1CCN1CCOCC1,81.5% (inactive)
14,c1cn(CC2(Cn3ccnc3)COC2)cn1,70.5% (inactive)
15,c1cncc(-c2nnc3n2N=C(c2cccs2)CS3)c1,73.5% (inactive)
16,CCOC(=O)N1CCN(c2c(N3CCc4ccccc4C3)c(=O)c2=O)CC1,86% (inactive)
